Bioassay records as filed in PubChem.
Shown are actives, neighbours in structure and some others; about 6.7% of the full set was active somewhere.
Anthrax LF inh2: blocks Bacillus anthracis lethal factor protease; P15917; multiplex microsphere protease cleavage assay, LF; inhibition, % at 10 µM; 360,000 tested, 0.12% active; AID 588501
FBA Mtb inh: Mtb fructose-bisphosphate aldolase inhibition. AID 588726. purified M. tuberculosis FBA, fluorescence read-out. 360,000 tested, 2.3% active. inhibition, % at 1 µM. P9WQA3; in the data active means inhibition above about 27%
Target sequence (P9WQA3 whole entry, looked up): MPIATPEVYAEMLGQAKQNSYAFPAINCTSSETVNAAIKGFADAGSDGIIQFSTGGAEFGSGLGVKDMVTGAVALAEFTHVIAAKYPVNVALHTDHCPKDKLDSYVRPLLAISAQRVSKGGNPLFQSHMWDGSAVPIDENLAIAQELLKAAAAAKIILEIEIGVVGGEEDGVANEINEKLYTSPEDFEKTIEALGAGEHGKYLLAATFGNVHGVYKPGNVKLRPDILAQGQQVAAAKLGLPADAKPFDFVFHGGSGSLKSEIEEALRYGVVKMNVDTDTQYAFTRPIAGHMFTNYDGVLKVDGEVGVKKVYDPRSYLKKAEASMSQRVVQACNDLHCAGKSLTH
GDH-TPI inh: GDH-TPI coupled enzyme inhibition counter-screen | inhibition, % at 4.8 µM | 360,000 tested, 1.2% active | GDH-TPI coupled enzyme counterscreen, NADH absorbance; in the data active means inhibition above about 30%
Bead autofluor: counter-screen for toxin protease inhibitors: compound fluorescence. compound autofluorescence counterscreen, microsphere flow cytometry; hits give high values. fluorescence intensity (test concentration not listed). 360,000 tested, 3.1% active. AID 624483; in the data active means fluorescence intensity above about 16000; inconclusive means no clear call, values can overlap the other calls
BoNT F protease: inhibitors of Botulinum neurotoxin F light chain protease | inhibition, % at 10 µM | AID 588497 | 360,000 tested, 0.22% active | Multiplex microsphere protease cleavage assay, flow cytometry; in the data active means inhibition above about 35%, passing the limit was not always enough; inconclusive means no clear call, values can overlap the other calls
BoNT-A LC inh2: BoNT A light chain protease inhibition; multiplex microsphere protease substrate cleavage, flow cytometry; inhibition, % at 10 µM; AID 588499; 360,000 tested, 0.17% active
Numbers stand for hits; 0 = inactive; ? = inconclusive; - = not tested or not shown; + = active, no number. Unless noted, no stated cut-off is given here; in the data, active means inhibition above about 30%; inconclusive means no clear call, values can overlap the other calls; inactive means below that.

SMILES | Anthrax LF inh2 | FBA Mtb inh | GDH-TPI inh | Bead autofluor | BoNT F protease | BoNT-A LC inh2
CC(=O)N=c1c(C#N)cc2c(=O)n3cccc(C)c3nc2n1CCCOC(C)C | 0 | + | 0 | 0 | 0 | 0
Cn1c(=O)c2c(nc(Br)n2Cc2ccc3ccccc3c2)n(C)c1=O | 0 | 0 | 0 | 20690 | 0 | ?
CSc1nc(=O)n2cccc(C)c2n1 | 0 | 0 | 0 | 21767 | 0 | 0
O=S1(=O)N=C(N(CCO)/N=C/c2ccc(Cl)cc2)c2ccccc21 | 0 | 0 | 0 | 0 | 0 | 0
CCOc1ncccc1C(=O)OCC(=O)Nc1cc(C)ccc1C | 0 | 0 | 0 | 23113 | 0 | 0
Nc1ccc(-c2nc3ccc(N)cc3s2)cc1 | 0 | + | 47.4 | 0 | 0 | 0
Cc1noc(/C=C/N(C)C)c1S(=O)(=O)N1CCC(C(=O)Nc2ccc(Cl)cc2)CC1 | 0 | 0 | 0 | 0 | 0 | 0
O=C(c1cc(-c2ccccc2)on1)N1CCN(c2ccccc2)CC1 | 0 | 0 | 0 | 0 | 0 | 0
Cn1c2ccccc2c(=O)c2cc(C#Cc3ccccn3)ccc21 | 0 | 186.2 | 0 | 0 | 0 | 0
CN(C)c1ccc(C(=O)N=c2sccn2C)cc1[N+](=O)[O-] | 0 | 0 | 38 | 0 | 0 | 0
CC(=O)NNC(=O)c1sc(=S)n(C)c1C | 0 | 0 | 33.3 | 0 | ? | 0
COCCNC(=O)COc1cc(=O)n(C)c2ccccc12 | 0 | 0 | 0 | 16570 | 0 | 0
Cc1ccccc1NC(=O)C1c2cccc[n+]2CC(=O)N1c1c(C)cccc1C (stereo not drawn) | 0 | 0 | 0 | 0 | 0 | 0
COc1ccccc1C1c2[nH]c3ccccc3c2CCN1Cc1ccc(NC(C)=O)s1 (stereo not drawn) | 0 | 0 | 32.5 | 0 | 0 | 0
COc1ccc(-c2c(C)oc3c(CN4CCCCC4C)c(O)ccc3c2=O)cc1 (stereo not drawn) | 0 | 174 | 0 | 0 | 0 | 0
Cn1c(=O)c(S(=O)(=O)C(C)(C)C)c(O)c2ccccc21 | 0 | 0 | 0 | 0 | 0 | 0
CC(C)(O)CC[C@@H](O)[C@](C)(O)C1CC[C@@]2(O)C3=CC(=O)[C@@H]4C[C@@H](O)[C@@H](O)C[C@]4(C)C3CC[C@]12C (stereo partly drawn) | 0 | 0 | 0 | 0 | 0 | 0
CCN(C(=O)COC(=O)c1ccc2c(c1)OCO2)c1c(N)n(Cc2ccccc2)c(=O)[nH]c1=O | 0 | 0 | 0 | 0 | 0 | 0
CCOC(=O)C(=CNc1ncccc1C)C(=O)OCC | 0 | 0 | 38 | 0 | 0 | 0
COc1cc(C2NC(=S)NC(c3ccccc3)=C2C(C)=O)cc(Cl)c1OCC(=O)O (stereo not drawn) | 0 | 0 | 0 | 23312 | 0 | 0
CCOC(=O)COn1c(=O)c(-c2ccccc2)[n+]([O-])c2ccccc21 | 29.7 | 0 | 0 | 0 | 0 | 0
O=C(Nc1nc2nccc(-c3ccccc3)n2n1)C(Cl)(Cl)Cl | 0 | 173 | 0 | 0 | 0 | 0
Cc1nn(CC(=O)NCCCN2CCCCC2)c(=O)c2cccn12 | 0 | 0 | 0 | 0 | 0 | 0
OCCN1CCN(C(=S)NC2CCCC2)CC1 | 0 | 0 | 0 | 0 | 0 | 0
CC1(C)CC(=O)C2=C(C1)N(Cc1ccc(F)cc1)C(=O)C2(NC(=O)c1cccnc1)C(F)(F)F (stereo not drawn) | 0 | 0 | 0 | 20986 | 0 | ?
SMILES | Anthrax LF inh2 | FBA Mtb inh | GDH-TPI inh | Bead autofluor | BoNT F protease | BoNT-A LC inh2
COc1ccc(C(=O)c2ccc(Br)cc2)cc1 | 0 | 0 | 0 | 20227 | 0 | 0
CCOC(=O)c1oc2nc(C(C)C)c3c(c2c1N)CC(C)(C)OC3 | 0 | 149 | 0 | 0 | 0 | 0
COC(=O)c1sc2ncccc2c1OCc1ccccc1Cl | 0 | 0 | 0 | 18888 | 0 | 0
COc1ccc(-c2nnc(SC(C)C(=O)Nc3nccs3)n2-c2ccccc2)cc1OC (stereo not drawn) | 0 | 0 | 0 | 0 | 0 | 0
CCOc1ccc(NC(=O)C2CCN(C(=O)NCc3ccccc3)CC2)cc1 | 0 | 0 | 0 | 22864 | 0 | 0
Cc1cc(-c2nnc(SCC(=O)Nc3ccc(C(F)(F)F)cc3)n2C)no1 | 0 | 0 | 0 | 0 | ? | 0
O=C(N[C@@H]1C/C=C\C[C@H](CC(=O)N(CCO)Cc2ccccc2)C(=O)N[C@@H](Cc2c[nH]c3ccccc23)COC1=O)OCC1c2ccccc2-c2ccccc21 | 0 | 0 | 0 | 0 | 0 | 0
CC(O)(c1cccc(F)c1)c1nc(-c2cc3ccccc3o2)cs1 (stereo not drawn) | 0 | 0 | 0 | 0 | 0 | 0
O=C(CCc1ccccc1)NNC(=O)c1ccc(NC(=O)c2ccccc2)cc1 | 0 | 0 | 0 | 0 | 0 | 0
Cc1nc(S/C(=C/c2ccc(-c3ccc(C(=O)O)cc3)o2)C(=O)O)n[nH]1 | 0 | 0 | 0 | 0 | 0 | 0
COc1ccc(C(=O)N2CCN(S(=O)(=O)c3ccc(C)cc3)CC2)cc1S(=O)(=O)N1CCOCC1 | 0 | 0 | 0 | 0 | 0 | 0
O=C(NC1CC1)c1ccc2c(c1)N(Cc1ccccc1)CCS2 | 0 | 161 | 0 | 0 | 0 | 0
Cc1nn(-c2ccccc2)c(Cl)c1C(=O)N1CCN(C)CC1 | 0 | 0 | 0 | 0 | 0 | 0
CC(=O)Oc1ccc(/C=C(\NC(=O)c2cccc(Br)c2)C(=O)Nc2ccc(C(=O)O)cc2)cc1 | - | 0 | 32.4 | - | - | -
N=c1c(C(=O)NCc2ccc3c(c2)OCO3)cc2c(=O)n3ccccc3nc2n1Cc1cccnc1 | 0 | 0 | 0 | 24844 | 0 | 0
COc1ccc(CCn2c(N3CCN(Cc4ccccc4)CC3)nc3c2c(=O)[nH]c(=O)n3C)cc1 | 0 | 0 | 0 | 0 | 0 | 0
CC(=O)Oc1ccc(/C=N/NC2=NS(=O)(=O)c3ccccc32)cc1 | 0 | 0 | 34.9 | 0 | 0 | 0
O=C1C(=O)c2ccc(-c3ccccc3)cc2-c2ccccc21 | 0 | 0 | 0 | 16446 | 0 | 0
Cc1noc(C)c1S(=O)(=O)N1CCCC(C(=O)Nc2ccc(Cl)cn2)C1 (stereo not drawn) | 0 | 75 | 0 | 0 | 0 | 0
Cc1ccc(C(=O)N2CCC3(CC2)Oc2ccc(F)cc2C(=O)C32CC(c3ccc(Cl)cc3)=NO2)s1 (stereo not drawn) | 0 | 0 | 0 | 0 | 0 | 0
Cc1ccsc1/C=N/NC(=O)c1ccco1 | 0 | 0 | 33 | 0 | 0 | 0
COc1ccc(CCNC(=O)C(=O)c2cn(CC(=O)N3CCCC3)c3ccccc23)cc1OC | 0 | 0 | 0 | 0 | 0 | 0
Cc1cc(C(=O)NNC(=S)NCc2ccccc2)no1 | 0 | 0 | 0 | 0 | 0 | 0
CCOC(=O)c1c(C)c(C(=O)NCCN2CCOCC2)c(C)n1C | 0 | 0 | 0 | 0 | 0 | 0
O/N=C/c1cc(Br)ccc1OCc1ccccc1F | 0 | 0 | 0 | 0 | 0 | 0
SMILES | Anthrax LF inh2 | FBA Mtb inh | GDH-TPI inh | Bead autofluor | BoNT F protease | BoNT-A LC inh2
Cc1cccc(N2CCN(S(=O)(=O)c3c(C)nc4scc(C)n4c3=O)CC2C)c1 (stereo not drawn) | 0 | 0 | 0 | 0 | 0 | 0
N#C/C(=C\c1c(Cl)cccc1Cl)c1nc2ccccc2o1 | 0 | 0 | 0 | 0 | 49 | 0
CCc1ccccc1NC(=O)CSc1nnc([C@@H](N)Cc2ccccc2)o1 | 0 | 0 | 0 | 0 | 0 | 0
COc1ccc2cc(S(=O)(=O)c3ccccc3)c(=O)oc2c1 | 0 | + | 36 | 0 | 0 | 0
Cn1c(=O)c2cc(NC(=S)NCc3ccccc3F)ccc2n1Cc1cccc(C(F)(F)F)c1 | 0 | 0 | 0 | 0 | 0 | 0
Cn1c(=O)n(C)c2cc(S(=O)(=O)N3CCOCC3)ccc21 | 0 | 0 | 0 | 20981 | 0 | ?
CC(C)NC(=O)C1CCN(C(=O)C(C(=O)c2ccccc2)n2cc(Cl)ccc2=O)CC1 (stereo not drawn) | 0 | 0 | 0 | 23513 | 0 | 0
